Measurements from PubChem BioAssay (Tox21).
“And” between values parts separate entries of the source, which are not always exact repeats. Identical values can stand only once. Records with an inconclusive call do not appear. Where a call stands in place of a potency, no number is given. A structure can be active in one record and inactive in another. The source made the active and inactive calls. Unless noted, calls follow the shape of the dose curve; as a rule, active = well fitted curve in the direction sought with a large enough effect in the repeat runs; inconclusive = weak or mixed curves; inactive = no such curve, though single readings can be large; an effect the other way counts as inactive or inconclusive.

Legend:
[1] = molecular target: Retinoic acid receptor RXR-alpha (Homo sapiens) (UniProt P19793); assay: qHTS assay to identify small molecule agonists of the RXR signaling pathway (AID 1159527; calls by dose curve; also: nearly all actives have a fitted effect of over 35% in size; also: potency is read from the fitted curve at half-maximal effect)
How it was run: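 16 hr incubation of compound-treated RXR-alpha-UAS-bla HEK 293T cells (2% charcoal-stripped FBS, 37 C) preceded a 2 hr room-temperature LiveBLAzer FRET substrate step and blue/green fluorescence measurement.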

[2] = qHTS assay to identify small molecule agonists of the RXR signaling pathway - cell viability counter screen (AID 1159529);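 also: HEK 293T cells carrying an RXR-alpha UAS beta-lactamase reporter; series mostly up to about 77 µM; nearly all actives have a fitted effect of over 50% in size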
How it was run: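 In this parallel viability measure, GeneBLAzer RXR-alpha HEK 293T cells (2% charcoal-stripped FBS) were given a 5 hr preincubation, treated with compounds 16 hr at 37 C, and read by CellTiter-Glo luminescence.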

[3] = qHTS assay to identify small molecule antagonists of the retinoid acid receptor (RAR) signaling pathway - cell viability counter screen (AID 1159551); also: nearly all actives have a fitted effect of over 35% in size
How it was run: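 C3RL4 cells were seeded overnight at 37 C, then treated with compounds plus 1 uM (final) retinol for 6 h at 37 C. Viability was read as ATP by CellTiter-Glo luminescence after 30 min at room temperature.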

[4] = qHTS assay to identify small molecule antagonists of the retinoic acid receptor (RAR) signaling pathway (AID 1159552; also: nearly all actives have a fitted effect of over 50% in size; also: potency is read from the fitted curve at half-maximal effect)
How it was run: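 C3RL4 RARE-luc cells, overnight plating; retinol 1 uM final added right after compound; 6 hr 37 C; luciferase read at 30 min RT.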

[5] = qHTS assay to identify small molecule agonists of the retinoic acid receptor (RAR) signaling pathway (AID 1159553); also: potency is read from the fitted curve at half-maximal effect
How it was run: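 C3RL4 cells carrying a RARE luciferase reporter were plated overnight at 37 C, then exposed to compounds in DMSO for 6 hr at 37 C and 5% CO2. Luminescence was read 30 min after luciferase reagent addition at room temperature.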

[6] = qHTS assay to identify small molecule antagonists of the estrogen related receptor (ERR) signaling pathway - cell viability counter screen (AID 1224818);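 also: series mostly up to about 46 µM; viability measured after 17.5 h of compound exposure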
How it was run: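 ERR reporter cells plated 6 h at 37 C/5% CO2, then compounds in DMSO pin-transferred and incubated 17.5 h at 37 C. Viability read as CellTiter-Fluor fluorescence after 30 min at 37 C.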

Retinoic acid receptor RXR-alpha (Homo sapiens), sequence (P19793 whole entry, looked up): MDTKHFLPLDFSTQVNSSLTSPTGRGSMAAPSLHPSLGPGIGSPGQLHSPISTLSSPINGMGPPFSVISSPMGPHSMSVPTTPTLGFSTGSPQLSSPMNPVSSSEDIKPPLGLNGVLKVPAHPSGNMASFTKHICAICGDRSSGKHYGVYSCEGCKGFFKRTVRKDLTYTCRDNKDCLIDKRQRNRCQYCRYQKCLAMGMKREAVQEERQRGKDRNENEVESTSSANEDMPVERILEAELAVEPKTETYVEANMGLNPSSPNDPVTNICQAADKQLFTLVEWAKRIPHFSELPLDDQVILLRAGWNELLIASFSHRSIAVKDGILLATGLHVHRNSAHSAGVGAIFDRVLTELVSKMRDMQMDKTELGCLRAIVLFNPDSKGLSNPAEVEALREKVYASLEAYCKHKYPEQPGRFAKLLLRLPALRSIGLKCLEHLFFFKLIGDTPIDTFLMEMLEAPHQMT

| SMILES | Potency [1] | Potency [2] | outcome [3] | Potency [4] | Potency [5] | outcome [6] |
| --- | --- | --- | --- | --- | --- | --- |
| OC[C@@H](O)[C@@H](O)[C@H](O)[C@H](O)CO | inactive | inactive | inactive | inactive | inactive | – |
| Nc1cccc(N)c1 | inactive | inactive | inactive | inactive | inactive | – |
| CC(=O)CCC(C)C | inactive | inactive | inactive | inactive | inactive | – |
| Cc1c(N(C)C)c(=O)n(-c2ccccc2)n1C | inactive | inactive | inactive | – | – | – |
| CCCCCCCCOc1ccc(C(=O)c2ccccc2)c(O)c1 | inactive | inactive | inactive | inactive | inactive | – |
| C=C(C)C(N)=O | inactive | inactive | inactive | inactive | inactive | – |
| NC(=O)c1ccc([N+](=O)[O-])cc1Cl | inactive | inactive | inactive | inactive | inactive | – |
| CC(=O)/C=C/C1=C(C)CCCC1(C)C | inactive | inactive | inactive | – | – | – |
| C=CCOC(=O)CC(C)C | inactive | inactive | inactive | inactive | inactive | – |
| CCCCC/C(C=O)=C\c1ccccc1 | inactive | inactive | inactive | inactive | inactive | – |
| NCCNc1cccc2ccccc12 | inactive | inactive | inactive | 30.6 µM (active) and 23.7 µM (active) | – | – |
| CCN1CCCC1=O | inactive | inactive | inactive | inactive | inactive | – |
| O=C(O)CCCCC1CCSS1 (configuration not stated) | inactive | inactive | inactive | – | – | – |
| CN(C)Cc1cc(CN(C)C)c(O)c(CN(C)C)c1 | inactive | inactive | inactive | inactive | inactive | – |
| c1ccc2[nH]c(-c3cscn3)nc2c1 | 1.1 µM (active) and inactive | inactive | inactive | inactive | 8.69 µM (active) and 2.43 µM (active) and 5.31 µM (active) | – |
| Cc1c(N(C)CS(=O)(=O)O)c(=O)n(-c2ccccc2)n1C | inactive | inactive | inactive | inactive | inactive | – |
| C/C=C/c1ccc(O)c(OC)c1 | inactive | inactive | inactive | inactive | inactive | – |
| COC(=O)C1CCC(C(=O)OC)CC1 (configuration not stated) | inactive | inactive | inactive | inactive | inactive | – |
| CC1(C)O[C@@H]2[C@@H](CO[C@@]3(COS(N)(=O)=O)OC(C)(C)O[C@@H]23)O1 | 17.4 µM (active) and inactive | inactive | inactive | inactive | inactive | – |

| SMILES | Potency [1] | Potency [2] | outcome [3] | Potency [4] | Potency [5] | outcome [6] |
| --- | --- | --- | --- | --- | --- | --- |
| C[C@]12C=CC(=O)C=C1CC[C@@H]1[C@@H]2C(=O)C[C@@]2(C)[C@H]1CC[C@]2(O)C(=O)CO | inactive | inactive | inactive | inactive | inactive | – |
| COc1cc(O)c(C(=O)c2ccccc2)cc1S(=O)(=O)O | inactive | inactive | inactive | inactive | inactive | – |
| COC(=O)c1ccc(C=O)cc1 | inactive | inactive | inactive | inactive | inactive | – |
| COc1ccccc1NC(=O)CC(C)=O | inactive | inactive | inactive | inactive | inactive | – |
| C#C[C@]1(O)CC[C@H]2[C@@H]3CCC4=CC(=O)CC[C@@H]4[C@H]3CC[C@@]21CC | inactive | inactive | inactive | – | – | – |
| O=C1CCCCCN1 | inactive | inactive | inactive | inactive | inactive | – |
| CCCCOCCOCCSC#N | inactive | inactive | inactive | inactive | inactive | – |
| C=C(C)OC(C)=O | inactive | inactive | inactive | inactive | inactive | – |
| COc1ccc(O)cc1 | inactive | inactive | inactive | – | – | – |
| CCn1cc(C(=O)O)c(=O)c2ccc(C)nc21 | inactive | inactive | inactive | inactive | inactive | – |
| CCOCCO | inactive | inactive | inactive | inactive | inactive | – |
| CC(C)(C)NCC(O)c1ccc(O)c(CO)c1 (configuration not stated) | – | inactive | inactive | inactive | inactive | inactive |
| CC(=O)Oc1ccccc1C(=O)O | – | inactive | inactive | inactive | inactive | inactive |
| CCc1cc(C(N)=S)ccn1 | – | inactive | inactive | inactive | inactive | – |
| Cc1cnc(NC(=O)C2=C(O)c3ccccc3S(=O)(=O)N2C)s1 | – | inactive | inactive | inactive | inactive | inactive |
| NC(=O)OCC(COC(N)=O)c1ccccc1 | – | inactive | inactive | inactive | inactive | inactive |
| Nc1ccc(N=Nc2ccccc2)c(N)n1 | – | inactive | inactive | inactive | 1.23 µM (active) and 969 nM (active) and 2.37 µM (active) | – |
| CC(=O)c1ccc(S(=O)(=O)NC(=O)NC2CCCCC2)cc1 | – | inactive | inactive | inactive | inactive | inactive |
